# Measured values reported in PubChem BioAssay AID504467 (National Center for Advancing Translational Sciences (NCATS), 2011).
# Among all 330,000 compounds or so, about 7,700 (2.3%) were called active. Not shown: some 26% with an inconclusive outcome. The call rests on the fitted dose curve; in most records, active means well fitted inhibition curve with a large enough effect; inconclusive means small, poorly fitted or top-dose-only effect, or effect the other way; inactive means flat fitted curve, though single readings scatter. The list comes from a sample in which actives are over-represented; it also holds similar structures and randomly drawn compounds. Where a call stands in place of a potency, no number is given.
# Assay: qHTS screen for small molecules that inhibit ELG1-dependent DNA repair in human embryonic kidney (HEK293T) cells expressing luciferase-tagged ELG1; further: nearly all actives have a fitted effect of over 55% in size
# Conditions: HEK293T ELG1-luciferase reporter, luminescence, 16 h, DNA damage induced by 5-fluorouridine; series mostly up to 46.1 µM
# Outline: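 DMSO vehicle served as the neutral condition. Each well held 2,000 cells given 5-fluorouridine plus compound; after 16 hr at 37 °C/5% CO2, ONE-Glo was added and luciferase measured 30 min later.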
# Potency means the concentration at half of the fitted maximal effect.
row,Structure (SMILES),Potency
1,Cc1nnc(SCC(=O)Nc2cccc(N)c2)n1-c1ccccc1,inactive
2,CCCN1C2CCCC1CC(NC(=O)c1cccc(OC)c1)C2 (stereo unspecified),inactive
3,COc1ccc(NC(=O)CN(C)CC(=O)Nc2cccc(C(F)(F)F)c2)cc1,inactive
4,Cc1ccc(-n2nc3c(=O)n(C(C)C(=O)NCc4ccc5c(c4)OCO5)nc(C)c3c2C)cc1 (stereo unspecified),inactive
5,NC(=O)c1nsc(C(=O)N(CC(=O)NCc2ccc(F)cc2)Cc2ccco2)c1N,inactive
6,Nn1c(SCC(=O)NC2CCCc3ccccc32)nnc1C1CC1 (stereo unspecified),inactive
7,CCCOc1ccc(C2=CSC3=NCCN23)cc1Cl,inactive
8,CC(C)CN(C(=O)COC(=O)c1ccc(Cl)c(N)c1)c1c(N)n(Cc2ccccc2)c(=O)[nH]c1=O,inactive
9,Cc1cccc(N2CCN(C(C)C(=O)N3CCc4ccccc43)CC2)c1C (stereo unspecified),inactive
10,COC(=O)c1cc(NC(=O)c2cc(C(C)(C)C)nn2Cc2cccc(C)c2)ccc1N1CCOCC1,16.4 µM (active)
11,CC(C)CCn1cnc2c1c(=O)n(CC(=O)NC(N)=O)c(=O)n2Cc1ccccc1,inactive
12,CCOc1ccc(OCC)c(NC(=O)CN(C)S(=O)(=O)c2cccc3nsnc23)c1,16.4 µM (active)
13,Cc1ccc(S(=O)(=O)Nc2nc(CN3CCOCC3)nc3sc(C)c(C)c23)cc1,inactive
14,O=C(c1ccc(S(=O)(=O)N2CCCC2)cc1)N1CCN(c2ccccc2F)CC1,inactive
15,COc1ccc(OC)c(/C(C)=N\NC(=O)c2cc3cc(Cl)ccc3n2C)c1,16.4 µM (active)
16,O=C(CSc1nccn1-c1cccc(F)c1)NC1CCCC1,inactive
17,C=CC[C@@H](CC(=O)N[C@@H](CO)Cc1ccccc1)C(=O)N[C@H](COC(=O)[C@H](CC=C)CC(=O)OC(C)(C)C)Cc1ccccc1,inactive
18,Cc1cccc(C)c1NC(=O)COC(=O)c1c(C)nn(-c2ccccc2)c1C,inactive
19,CCOC(=O)C1=C(c2ccc(OC)cc2)C(=O)c2ccccc2C1=O,2.91 µM (active)
20,CCn1c(SCC(=O)NNC(=O)c2ccc(OC)cc2)nnc1C(C)C,inactive
21,CCOc1ccccc1Nc1nnc(SCC(=O)NCC2CCCO2)s1 (stereo unspecified),inactive
22,O=C(Nc1ccc(N2CCOCC2)c(Cl)c1)c1ccc(S(=O)(=O)N2CCOCC2)cc1,inactive
23,COc1ccc(C(C(=O)NC2CCCC2)N(CCCO)C(=O)Cn2nnc(-c3ccc(C)o3)n2)cc1 (stereo unspecified),inactive
24,CC(=O)Nc1ccc(C(=O)Nc2cccc(S(=O)(=O)NC3=NCCC3)c2)cc1,inactive

row,Structure (SMILES),Potency
1,Cc1nn(-c2ccccc2)c(C)c1C(=O)OCC(=O)NC(=O)NC1CCCCC1,inactive
2,COc1ccc(CSc2nc(N3CCOCC3)c3c(c2C#N)CC(C)(C)OC3)cc1,0.92 µM (active)
3,COc1cccc(OCC(O)CN2CCN(CCO)CC2)c1 (stereo unspecified),inactive
4,Cn1c(=O)c2c(nc(NCCNC(=O)c3ccco3)n2Cc2ccccc2F)n(C)c1=O,inactive
5,CCC(C)NC(=O)c1ccc(NC(=O)CC2SC(N3CCCCC3)=NC2=O)cc1 (stereo unspecified),inactive
6,CC(C)=CCCC(C)CN1CCC(n2nccc2NC(=O)c2ccccc2)CC1 (stereo unspecified),inactive
7,Cc1ccnc(N2CCN(C(=O)CSc3nc4ccccc4nc3N3CCCCC3)CC2)c1,12.6 µM (active)
8,CCCc1nc(SCC(=O)Nc2ccccc2OC)c2c(=O)n(C)c(=O)n(C)c2n1,23.1 µM (active)
9,Brc1ccc2ncnc(NCc3cccnc3)c2c1,8.2 µM (active)
10,COc1ccc(OCCNC(=O)c2cc(C3CC3)nc3c2cnn3C(C)C)cc1,inactive
11,CCCSc1ccc([C@H]2N[C@@](Cc3ccccc3)(C(=O)OC)[C@H]3C(=O)N(C)C(=O)[C@@H]23)cc1,inactive
12,CC(C)(CNC(=O)c1ccc(Cl)c(S(=O)(=O)N2CCc3ccccc3C2)c1)N1CCOCC1,1.83 µM (active)
13,C/C(N)=C(/C#N)C(=O)COC(=O)c1cc(-c2ccccc2)nc2ccc(Br)cc12,inactive
14,CC(NC(=O)COC(=O)CCC(=O)c1ccc(Cl)cc1)c1ccccc1 (stereo unspecified),inactive
15,O=C(CCC(=O)c1cccs1)NCc1ccccc1,inactive
16,CC(=O)c1ccc(S(=O)(=O)N(C)CCCC(=O)N(C)Cc2ccccc2F)cc1,inactive
17,CC(NC(=O)COC(=O)c1ccc2c(c1)OCO2)c1ccccc1 (stereo unspecified),inactive
18,O=C(Nc1nnc(-c2ccccc2)o1)c1cc(-c2cccs2)nc2ccccc12,inactive
19,COc1ccc(S(=O)(=O)N2CCCCC2)cc1NC(=O)c1cc([N+](=O)[O-])ccc1N1CCOCC1,inactive
20,CC(C(=O)N1CCc2ccccc21)N(C)CC(=O)Nc1ccc(F)cc1 (stereo unspecified),inactive
21,Cc1ccc2[nH]cc(CCNC(=O)C3CCCCC3)c2c1,inactive
22,CC(C)CNC(=O)C1CCCN(S(=O)(=O)c2ccc(-n3cnnn3)cc2)C1 (stereo unspecified),inactive
23,COc1cc(OC)cc(-c2c(-c3cccs3)c3cc(-c4ccc(OC)cc4F)ccc3n2C)c1,inactive
24,O=C(Nc1ccccc1-c1ccccc1)c1cccs1,inactive

row,Structure (SMILES),Potency
1,COCCNc1cc(-c2ccccc2)nc2cc(-c3cccc(F)c3)nn12,18.3 µM (active)
2,Cc1ccc(NC(=O)c2ccccn2)cc1S(=O)(=O)N1CCOCC1,inactive
3,CCCCN(CCCC)CCCNC(=O)CN1C(=O)COc2ccc(S(=O)(=O)N3CCC(C)CC3)cc21,inactive
4,Cc1ccc(-c2c[n+](CC(=O)Nc3ccccc3)c3n2CCC3)cc1,inactive
5,CC(C)(C)NC(=O)C(c1ccc(Cl)cc1)N(CCO)C(=O)c1snc(C(N)=O)c1N (stereo unspecified),inactive
6,CC(C#N)(NC(=O)CN1CCN(S(=O)(=O)c2cc(C(F)(F)F)ccc2Cl)CC1)C1CC1 (stereo unspecified),inactive
7,COc1ccc(NC(=O)CCS(=O)(=O)c2cc3c(cc2Cl)NC(=O)CO3)cc1OC,inactive
8,Cc1c(C(=O)N2CCCC2)c(S(=O)(=O)NCC(C)c2ccccc2)c(C)n1C (stereo unspecified),inactive
9,CN(C)c1ccc(C2N(C)C(=O)c3ccccc3N2C)cc1 (stereo unspecified),inactive
10,COc1ccc(C)cc1Nc1nc(-c2c(C)[nH]c3ccccc23)cs1,inactive
11,O=C(NNS(=O)(=O)c1ccc([N+](=O)[O-])cc1)C1CCCCC1,inactive
12,CC(Oc1ccc(F)cc1)C(=O)Nc1cc(S(=O)(=O)N2CCOCC2)ccc1N1CCN(C)CC1 (stereo unspecified),inactive
13,CNS(=O)(=O)c1ccc(C(=O)NCC(=O)NCCc2ccc3c(c2)OCCO3)cc1,inactive
14,CCOc1ccccc1NC(=S)NC(=O)CCc1ccccc1,inactive
15,COc1ccc(NC(=O)CN(C)C(=O)c2cccc(S(=O)(=O)N3CCN(c4ccccc4)CC3)c2)cc1,inactive
16,Cc1ccc(S(=O)(=O)N2CCCC(C(=O)N3CCN(C)CC3)C2)cc1 (stereo unspecified),inactive
17,Cc1cccc(NC(=O)N(Cc2cc3cc(C)cc(C)c3[nH]c2=O)CC2COCCO2)c1 (stereo unspecified),11.6 µM (active)
18,COc1cccc(NC(=O)CN(C)C(=O)c2cc(C3CC3)nn2-c2ccccc2)c1,inactive
19,COc1ccc(C(=O)C2CCCN(S(=O)(=O)c3cccc(C)c3)C2)c(C)c1 (stereo unspecified),inactive
20,Cn1cncc1C#Cc1c(-c2ccsc2)sc2ccccc12,inactive
21,Cc1ccc(Nc2nc(-c3sc(NC(=O)c4ccccc4)nc3C)cs2)cc1,inactive
22,O=C(NCC(F)(F)F)Nc1nnc(C(F)(F)F)s1,18.4 µM (active)
23,Cc1cc(C)cc(NC(=O)C(c2ccccc2)N2CCN(CC(=O)N3CCCC3)CC2)c1 (stereo unspecified),inactive
24,COc1ccc(S(=O)(=O)N2CCOCC2)cc1C(=O)NC1CCCCC1,inactive

row,Structure (SMILES),Potency
1,O=C(CNC(=O)c1n[nH]c2ccccc12)Nc1cc(Cl)ccc1Cl,inactive
2,CCOC(=O)CC1(NC(=O)c2cc(COc3cncc(Cl)c3)on2)CCCCC1,inactive
3,CN(CCc1ccccc1)C(=O)c1cccc(NC(=O)Cc2ccc([N+](=O)[O-])cc2)c1,13 µM (active)
4,CCc1nc(Nc2ccc(NC(C)=O)cc2)c2oc3ccccc3c2n1,inactive
5,COc1ccccc1NS(=O)(=O)c1ccc(C)c(C(=O)NCC(c2ccco2)N(C)C)c1 (stereo unspecified),inactive
6,CC(C)(c1ccccc1)c1ccc(OCCN2CCCC2)cc1,inactive
7,COc1ccc(C(=O)N2CCCCC2C(=O)Nc2ccc(-n3nc(C)cc3C)cc2)o1 (stereo unspecified),inactive
8,Cc1cccc2nc(CSc3nc4[nH]ncc4c(=O)n3-c3cccc(Cl)c3)cc(=O)n12,20.6 µM (active)
9,CC1=C[C@H]2Cc3cc(C)cc(C)c3S(=O)(=O)[C@@H]2C=C1,16.4 µM (active)
10,O=c1ccc(S(=O)(=O)N2CCCC2)cn1Cc1nc(-c2ccccc2)no1,inactive
11,COc1ccc(CCN(C)C(=O)C2CCCN(Cc3ccc(OC)c(OC)c3)C2)cc1OC (stereo unspecified),inactive
12,Cc1ccc(OCCC(=O)OCC(=O)N2c3ccccc3NC(=O)C2(C)C)cc1,inactive
13,CCC(=O)OCCNc1nc(-c2ccccc2)nc2ccccc12,inactive
14,O=C(NC1CCCCC1)C1CCCN(S(=O)(=O)c2cccs2)C1 (stereo unspecified),inactive
15,c1ccc(-c2nc(NCc3ccco3)c3ccccc3n2)cc1,inactive
16,COc1ccc(CCNC(=O)C2CCCN(S(=O)(=O)c3ccc(OC)cc3)C2)cc1 (stereo unspecified),inactive
17,Cc1nn(Cc2ccc(Cl)c(Cl)c2)c(C)c1NC(=O)c1cc(C2CC2)on1,16.4 µM (active)
18,O=C(NCC(c1cccs1)N1CCOCC1)c1cc(Cl)ccc1[N+](=O)[O-] (stereo unspecified),inactive
19,CC1CN(C(=O)c2ccc([N+](=O)[O-])s2)CC(C)O1 (stereo unspecified),inactive
20,COc1ccc(C(=O)NC(=S)Nc2ccccc2N2CCN(S(C)(=O)=O)CC2)cc1OC,14.6 µM (active)
21,CCCCNC(=O)c1ccccc1NC(=O)C1=C(C)OCCS1,inactive
22,CCC(C)Sc1nc2c(c(=O)[nH]c(=O)n2C)n1CC(O)COc1cccc2ccccc12 (stereo unspecified),8.2 µM (active)
23,COc1ccc(-c2c(C)cc3oc(=O)cc(-c4ccccc4)c3c2C)cc1C=O,25.9 µM (active)
24,COC(=O)c1cc(Oc2ccc(S(=O)(=O)N3CCOCC3)cc2[N+](=O)[O-])cc(C(=O)OC)c1,inactive
